These results are taken from PubChem BioAssay AID624288 (National Center for Advancing Translational Sciences (NCATS), 2012).

About 1,400 (0.41%) of roughly 340,000 compounds were called active. A call without a number means that no potency is given here. Inconclusive results (about 4%) are left out. The call rests on the fitted dose curve; cell line not stated here. For the sample, actives were picked, then their nearest neighbours and some compounds at random.
Potency means the concentration at half of the fitted maximal effect.

The assay is described as follows: qHTS for Antagonists of gsp, the Etiologic Mutation Responsible for Fibrous Dysplasia/McCune-Albright Syndrome: qHTS. Further: nearly all actives have a fitted effect of over 65% in size. To be noted: gsp-mutant cells, cAMP HTRF, 30 min; series mostly up to 76.9 µM. An excerpt: McCune-Albright syndrome (MAS) is a rare disease caused by somatic mutations in Gsgsp), a widely expressed protein central in signal transduction from G-coupled protein receptors (GPCRs). The disease symptoms are diverse, owing to the fact that the patients are mosaics with varying degrees of tissue involvement. Greater than 90% of the mutations in Gs in MAS occur at the R201 position and are equally divided between R201H and R201C. The R201 residue is central in the intrinsic GTPase activity of Gs and the H and C mutations lead to loss of, or impairment of, the GTPase activity. The intrinsic GTPase activity is necessary to terminate the interaction between Gs and adenylate cyclase, and to terminate the cAMP-mediated signaling of the given GPCR pathway. Thus, these activating mutations lead to ligand-independent activation of GPCR pathways. The tissue phenotype is determined by the role of Gs in the function of a given cell, and excess Gs/cAMP signaling in that cell. For example, pituitary somatotrophs overproduce growth hormone in a growth hormone releasing hormone-independent fashion, and gigantism/acromegaly ensues. Skeletal stem cells in the bone marrow behave as if they are under constant parathyroid hormone stimulation and fail to differentiate into osteoblasts and osteocytes, and proliferate as immature osteogenic cells and lead to the marrow fibrosis of fibrous dysplasia of bone. The goal of this project is to identify molecules with inhibitory activity at gsp mutations that will not only allow for in-depth study of the underlying molecular and cellular pathophysiology, but also serve as compounds from which drugs to treat FD/MAS can be developed NIH Chemical Genomics Center [NCGC] NIH Molecular Libraries Probe Centers Network [MLPCN] MLPCN Grant: IRP-FT-DE-2011-01 Assay Submitter (PI): Michael Collins, NIDCR
1.#Seed 2000 cells/well in 6 ul DMEM 10% FBS, 1% Pen/Strep, 0.5 mg/ml G418 2.#Incubate 16-24 hr at 37C, 5% CO2, 95% humidity 3.#Aspirate leaving 1 ul residual volume 4.#Dispense 5 ul/well DPBS + 1 mM CaCl2, 0.5 mM MgCl2, 0.05% BSA, 0.005% Tween 20 5.#Aspirate leaving 2 ul residual volume 6.#Dispense 23 nl/well compounds in DMSO 7.#Dispense 1 ul/well 300 uM Ro-20174 in DMEM 10% FBS 8.#Incubate 30 min at 37C, 5% CO2, 95% humidity 9.#Dispense 1.5 ul/well HTRF reagent: cAMP-d2 in lysis buffer 10.#Dispense 1.5 ul/well HTRF reagent: anti-cAMP antibody-K in lysis buffer 11.#Incubate 30 min at room temperature 12.#Detect HTRF signal using EnVision plate reader
On the technique in general: Quantitative high-throughput screening tests each substance at several concentrations.
`CC1=CC(=Cc2sc3ccccc3[n+]2C)C=C(C)O1`: the Potency is 44.7 µM (active).

`COC(=O)C1=C(c2c(C)noc2C)C[C@@H]2CC[C@H]1N2C(=O)NCc1ccc2c(c1)OCO2`: the Potency entry is “inactive”.

Consider `COc1ccc(-n2c(-c3ccccc3)nc3ccccc3c2=O)cc1`, for which the Potency result is “inactive”.

On to `CC[C@H]1CN2CCc3cc(OC)c(OC)cc3[C@@H]2C[C@@H]1C[C@H]1NCCc2cc(OC)c(OC)cc21`, for which the Potency result is “inactive”.

As to `CC(=O)OC1C2(CC3N4C(=O)C5(CO)SSC4(CC31O)C(=O)N5C)OC(C)C(C)(C)C2=O` (stereo not given), the Potency entry is “inactive”.

For `C=CCn1c(O)c(/C=N/N2CCOCC2)c(=O)[nH]c1=S`, the Potency entry was “inactive”.

`CN(C)C(=O)NC(O)C(Cl)(Cl)Cl` (stereo not given): the Potency entry was “inactive”.

For the molecule `COc1cc(C(c2c(O)c3ccccc3oc2=O)c2c(C)n(C)n(-c3ccccc3)c2=O)ccc1O` (stereo not given), the Potency entry is “inactive”.

With `CCC(=O)CC(c1ccc([N+](=O)[O-])cc1)c1c(O)c2ccccc2oc1=O` (stereo not given), the Potency is 31.6 µM (active).

Take `Cc1ccc(-n2c(-c3ccc([N+](=O)[O-])cc3)nc3ccccc3c2=O)cc1`: the Potency entry was “inactive”.
